High-throughput results from PubChem.
Pf growth 48h: P. falciparum growth inhibition at 48 hours (one generation); AID 504832; hit rate 5.9% among 310,000; Potency, µM (titrated, usually from 28.7 µM), inactives show top-dose activity change, negative = inhibition, hits mostly inhibitors; P. falciparum luciferase growth in erythrocytes, 48 h; further: potency means the concentration at half of the fitted maximal effect; on the % scale 0 is the no-effect control and ±100 the full control effect
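A one-generation exposure of luciferase-tagged malaria parasites in RPMI 1640/Albumax erythrocyte culture, 37 C and 5% CO2. Inhibition is inferred from decreased luminescence after adding detection reagent.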
Pf growth 96h: inhibits malaria parasite growth, 96 h; P. falciparum luciferase reporter growth, 96 h; AID 504834; hit rate 6.9% among 320,000; Potency, µM (titrated, usually from 28.7 µM), for the others: at the highest dose activity change, negative = inhibition, actives largely listed as inhibitors; further: potency means the concentration at half of the fitted maximal effect; on the % scale 0 is the no-effect control and ±100 the full control effect
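Luminescence readout: decreased luciferase signal marks inhibited growth of reporter-expressing P. falciparum in infected red cells (2% hematocrit, 0.05% parasitemia final), exposed to compound two generations (96 h, 37 C, 5% CO2).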
Shiga inhibitor: inhibitors of Shiga toxin in Vero cells; inhibition, % at 38.7 µM; AID 2315; Vero cells, Shiga toxin protein synthesis inhibition reporter; hit rate 9.2% among 290,000; in the data active means inhibition mostly above about 28%, no sharp cut-off; inactive means mostly below about 43%; further: 0% is about no effect
Sm TGR inh: inhibitors of Schistosoma mansoni thioredoxin glutathione reductase. hit rate 3% among 360,000. purified TGR, DTNB reduction, TNB absorbance 405 nm. Potency, µM (top dose mostly 114 µM), inactives show at the top dose activity change, negative = inhibition, actives largely listed as inhibitors. AID 485364. Q962Y6; further: potency means the concentration at half of the fitted maximal effect; on the % scale 0 is the no-effect control and ±100 the full control effect; nearly all actives have a fitted effect of over 60% in size
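Kinetic colorimetric format: TGR-catalysed, NADPH-driven DTNB reduction monitored via TNB absorbance. Enzyme dispensed at 20 nM; compound exposure 15 min at room temperature before reaction start.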
CHX counter: counter-screen for Shiga toxin inhibitors: cycloheximide protein synthesis inhibition. hit rate 12% among 300,000. max response, %. cell reporter, cycloheximide protein synthesis inhibition counterscreen; in the data active means max response mostly above about 13%, no sharp cut-off; inactive means mostly below about 14%; further: read at 38.3 µM for the half of the compounds with a filed dose; 0% is about no effect
NS1 function inh: blocks influenza NS1 protein function. AID 2326. hit rate 0.4% among 270,000. Potency, µM (doses to about 46.1 µM), for the others: at the top dose activity, positive = more growth; calls by dose curve; further: potency means the concentration at half of the fitted maximal effect; actives are rising curves; nearly all actives have a fitted effect of over 50% in size
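S. cerevisiae expressing influenza A NS1, grown in glucose, washed, then diluted 1:100 into pH 6.0 -URA galactose medium with 23 nl compound. Growth recovery read as OD600; NS1-free strain serves as control.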
Numbers without * were called inactive; ? = inconclusive; . = no result shown; + = active, no number; [ ] = dose if it differs, or a comment. Compounds with a hit are over-represented: about 21% of the library has one in this group of screens. Unless noted, the call rests on the fitted dose curve; in most records, active means well fitted curve in the direction sought with a large enough effect; inconclusive means small, poorly fitted or top-dose-only effect, or another doubt; inactive means no such curve, though single readings can be large; an effect the other way counts as inactive or inconclusive.

SMILES	Pf growth 48h	Pf growth 96h	Shiga inhibitor	Sm TGR inh	CHX counter	NS1 function inh
COc1ccc(C2C(C(=O)Nc3cccnc3)=C(C)Nc3nc(SCc4ccccc4)nn32)cc1 (stereo not drawn)	.	.	.	-12%	.	.
CCOC(=O)c1c(-c2ccc(C)o2)csc1NC(=O)CN1CCN(CC)CC1	8%	-12%	-13	50µM*	-1	7%
CCCC(C)C(=O)Nc1nc(C)c(-c2csc(Nc3cc(Cl)ccc3C)n2)s1 (stereo not drawn)	?	?	-20	8%	-2	19%
CCc1ccc2nc(SCC(=O)Nc3ccccc3N3CCOCC3)c(C#N)cc2c1	9.3µM*	-54%	6	-2%	5	-42%
Cc1csc(SCC(=O)N(C)C2CCS(=O)(=O)C2)n1 (stereo not drawn)	?	-1%	.	7%	.	.
COc1ccc(S(=O)(=O)N2CCCCC2)cc1NC(=O)CN(C)C1CCCCC1	?	?	-11	0%	1	.
Cc1ccc(C(=O)NCCSc2snnc2C)cc1	27%	39%	71*	0%	54*	2%
Cc1nnsc1SCCNC(=O)c1c(F)cccc1F	9%	61%	-4	1%	4	-3%
Cc1cc(C)cc(N(CC(=O)O)S(=O)(=O)c2c(C)noc2C)c1	9%	.	-8	2%	-4	1%
Cc1ccc(C(=O)N2CCSCC2)cc1	.	-22%	-14	-1%	-2	-1%
COc1ccc(-c2cc(C(F)(F)F)nc(S(C)(=O)=O)n2)cc1	.	?	-15	25µM*	-1	-39%
COc1ccc(OC)c(NC(=O)[C@H](CSCc2ccccc2)N2Cc3ccccc3C2=O)c1	.	.	.	-1%	.	.
O=C(Nc1ccc2ccccc2n1)c1ccc(Cl)cc1	-12%	241%	67*	-8%	50*	-1%
O=C(Cn1c(=O)n2nc(-c3cccc(F)c3)nc2c2ccccc21)N1CCN(c2ccc(F)cc2)CC1	.	.	.	16%	.	.
O=c1[nH]c(SCc2ccccc2)nc2c1cnn2-c1ccc(F)cc1	2%	-2%	-3	8%	-2	6%
COC(=O)CCCCCc1ccc(C(C)=O)s1	12%	34%	11	-8%	12*	-7%
Cc1ccc(Nc2nnc(SCC3CCCCO3)s2)cc1 (stereo not drawn)	-6%	?	54*	-12%	41*	-8%
Cc1ccc2[nH]c(=O)c(CN(CCCO)S(=O)(=O)c3c(C)ccc4nsnc34)cc2c1	0%	5.9µM*	12	8%	-1	-15%
CCOC(=O)CC1COCCN1C(=O)c1ccc2oc(Cc3ccccc3)nc2c1 (stereo not drawn)	-20%	4%	62*	5%	48*	0%
OCCNC(=S)NC1CCCCC1	2%	15%	21	7%	-3	1%
c1ccc(CCc2ccccc2-c2nc(-c3cccnc3)no2)cc1	13µM*	?	-9	9%	3	-57%
COc1ccc(NC(=O)c2nc[nH]c2C(=O)N[C@@H](CC(C)C)C(=O)OC(C)(C)C)cc1	10µM*	?	-1	-1%	-4	-61%
Cc1ccccc1Cn1c(=O)n(CC2CCC(C(=O)N3CCC(C)CC3)CC2)c(=O)c2sccc21 (stereo not drawn)	.	.	.	0%	.	.
CCC(C)NC(=O)C1CCC(=O)N1CCc1ccccc1 (stereo not drawn)	-16%	93%	-6	-5%	-2	1%
CCn1c(=N)n(CC(O)c2ccccc2)c2ccccc21 (stereo not drawn)	?	-9%	-16	-3%	1	19%
SMILES	Pf growth 48h	Pf growth 96h	Shiga inhibitor	Sm TGR inh	CHX counter	NS1 function inh
COc1cc(OC)cc(-c2cc3nc4c(c(N5CCN(c6cnccn6)CC5)n3n2)CCCC4)c1	.	.	.	.	.	-4%
COc1ccccc1NC(=O)C(C)OC(=O)CCNS(=O)(=O)c1cccc(C(F)(F)F)c1 (stereo not drawn)	?	-7%	.	-2%	.	.
O=C1C(=O)N(CCCn2ccnc2)C(c2ccc(Br)cc2)/C1=C(\O)c1ccc2c(c1)OCCO2 (stereo not drawn)	0%	9.3µM*	-20	0%	-5	2%
COc1ccccc1C(=O)/C=C/c1ccc(N2CCCCC2)c([N+](=O)[O-])c1	?	7.4µM*	99*	-11%	62*	19%
Cc1cccc(C)c1OCC(O)CNC(C)c1ccccc1 (stereo not drawn)	?	?	-6	3%	-2	-1%
CSC[C@@H]1NC(=S)N(c2ccc(C)cc2)C1=O	6%	3%	-5	-1%	-1	-23%
Cc1ccc(S(=O)(=O)NCc2ccncc2)c(C)c1C	-17%	12µM*	19	?	4	5%
CC1CCN(C(=O)c2ccc(-c3ccccc3Cl)o2)CC1	140%	188%	.	?	.	.
C=CCn1c(SCCCc2ccccc2)nc2c1c(=O)[nH]c(=O)n2C	?	4.1µM*	-9	-20%	-2	-70%
O=C1C2=C(C(=O)c3ccccc31)C1O[C@](c3ccsc3)(Cc3c1ccc1ccccc31)O2	?	?	+	?	33*	3%
Cc1cc(/C=N/n2cnnc2)c(O)c([N+](=O)[O-])c1	14%	44%	10	-9%	-3	-66%
NC(Cc1ccccc1)c1nc2ccccc2[nH]1 (stereo not drawn)	32%	28%	48*	6%	18*	9%
Cc1ccc2[nH]c3c(c2c1)CCCC3=O	38%	85%	22	1%	17*	-18%
CCOc1ccc(-n2c(=O)c3c4c(sc3n(CC(=O)NCc3ccco3)c2=O)CCC4)cc1	10%	17%	0	6%	-1	6%
O=C(CCc1nnc2n(Cc3ccc(Cl)cc3)c(=O)c3ccccc3n12)NCCN1CCCC1	?	?	-2	4%	-3	3%
N=c1c2c(-c3ccccc3)c(-c3ccccc3)oc2ncn1CCN1CCOCC1	7.4µM*	9.3µM*	-11	5%	-2	-38%
CN(CC(=O)Nc1cccc(F)c1)C(=O)c1cn(-c2ccccc2)nc1-c1ccc(Cl)cc1	15µM*	?	.	6%	.	.
COc1ccc(-c2ncccc2O)cc1	.	?	-10	-61%	-1	0%
Cc1cc(C)n(-c2nc(C)c(C)c(=O)n2CC(=O)Nc2ccc(OC(F)(F)F)cc2)n1	.	.	.	5%	.	.
COc1cccc(CNC(=O)CN(C)S(=O)(=O)c2ccc(Br)s2)c1	-4%	-24%	76*	-4%	22*	-2%
COc1ccccc1CCNC(=O)C1CCC(=O)N(Cc2ccccc2OC)C1 (stereo not drawn)	-5%	2%	23	0%	15*	5%
C/C(Cn1nnc([N+](=O)[O-])n1)=N\NC(=O)c1cccc(Cl)c1	?	12µM*	44*	-8%	20*	3%
Cc1nc(-c2ccc(-c3ccon3)s2)no1	122%	34%	53*	-6%	21*	-7%
CC(/C=C/c1ccco1)=N/NC(=O)CNc1ccccc1C	-10%	?	-8	35µM*	-2	.
N#Cc1c(N2CCCCC2)nc(N)c2c(N)nc3c(c12)CC(c1ccccc1)O3 (stereo not drawn)	5.9µM*	4.1µM*	15	-11%	-1	?
